# Measurements from PubChem BioAssay (NCI).
# Where “and” joins values, the source holds several entries; their conditions need not be identical. Equal entries are not always repeated. This is part of a sample that, as a whole, favours compounds with a hit. Of some 83,000 tested, about 20% had one in any assay.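 Single-concentration screen, 48 h exposure, 96-well plates. Endpoint: percent growth. Below 10 = active.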 Calls of active or inactive are those of the source.
# Tested on: RXF 393 renal
# Assay: NCI-60 one-dose screen, 48 h (100 = growth as untreated, 0 = no growth, -100 = all killed)
# Details: 10 µM unless noted
row,Structure (SMILES),growth
1,S=c1nn[nH]n1C1CCCCC1,148% (inactive)
2,CCCC(=O)Oc1ccc(CC)cc1,117% (inactive)
3,CC(CN(C)C)CN1c2ccccc2Sc2ccccc21 (stereo unspecified),53.3% (inactive) and 86.1% (inactive) and 70.7% (inactive)
4,O=S(=O)(O)c1ccc2cc(O)ccc2c1,109% (inactive)
5,C(#CCN1CCOCC1)CCCN1CCOCC1,110% (inactive) and 119% (inactive)
6,COc1cc(Cl)ccc1C,91.2% (inactive)
7,Clc1ccc(/C=C/c2ccc3ccccc3n2)cc1,8.75% (active) and 117% (inactive)
8,CCC(C)(O)CCC(C)(O)CC (stereo unspecified),130% (inactive)
9,CC1(C)CC(=O)NC1=O,97.7% (inactive)
10,Cc1ccc(NC(=S)N/C=C(\c2ccccc2)S(=O)Cc2ccccc2)c(C)c1 (stereo unspecified),106% (inactive)
11,COC(=O)c1ccccc1Cl,121% (inactive)
12,N#Cc1c(N)nc2c(c(-c3ccc(Cl)cc3)nn2-c2ccccc2)c1C#N,97.1% [100 µM] (inactive)
13,Cn1c(-c2ccccc2)cc(=O)cc1-c1ccccc1,62% (inactive)
14,CC(C)(C)C1CCC(=NO)CC1 (stereo unspecified),90.6% (inactive)
15,CC1=CC(=O)c2cccc(NC3=NCCO3)c21,117% (inactive)
16,CCOC(C)=N,114% (inactive)
17,O=C(N=C1C(=O)C2(CCCCC2)C2(N=C(c3ccccc3)OC2=O)C12CCCCC2)c1ccccc1 (stereo unspecified),69.5% (inactive)
18,Cc1ccc2cccc([N+](=O)[O-])c2n1,119% (inactive) and 110% (inactive)
19,CCOc1ccc(/C=C\C(=O)O)cc1,138% (inactive)

row,Structure (SMILES),growth
1,O=C(Nc1ccccc1)OCC(CN1CCCCC1)OC(=O)Nc1ccccc1 (stereo unspecified),60% (inactive) and 86.8% (inactive)
2,CSc1nc(N)c(N)c(N)n1,115% (inactive)
3,O=C(O)c1cc(=O)[nH]c(=O)[nH]1,118% (inactive)
4,C/C=C/C(=O)OCCCCCCCCCCCC,110% (inactive)
5,CCOC(=O)C1=CC(=O)CC(C)(C)O1,118% (inactive) and 114% (inactive)
6,CCN(CC)CCO/N=C1\CC(c2ccc(OC)c(OC)c2)Oc2ccccc21 (stereo unspecified),65.5% (inactive)
7,NC1=NC(c2ccccc2)N=C(Nc2ccccc2)N1 (stereo unspecified),91.5% (inactive)
8,Cc1cnc(N)s1,105% (inactive)
9,CC1=CC(=O)C=CC1=Nc1ccc(N(C)C)cc1,93.2% (inactive) and 50.6% (inactive)
10,C#CCOC(=O)C(N)CS (stereo unspecified),106% (inactive)
11,O=C(O)c1ccc2c3ccc(C(=O)O)c4c(C(=O)O)ccc(c5ccc(C(=O)O)c1c25)c43,100% (inactive)
12,COc1ccc2nccc(Cl)c2c1,105% (inactive)
13,COC(=O)c1nc(N)nc(C(=O)OC)c1C(=O)c1cccc2ccccc12,105% (inactive)
14,C/C(CC(C)C)=N/NC(N)=S,108% (inactive)
15,Cc1c(Cl)c(C)c(Cc2c(C)c(Cl)c(C)c(Cl)c2O)c(O)c1Cl,4.04% (active)
16,CCCC(=O)Oc1ccc2ccccc2c1,112% (inactive)
17,CCOC(=N)c1ccc(C(=N)OCC)cc1,112% (inactive)
18,COc1ccc(/C=C/C(=O)O)cc1OC,107% (inactive) and 111% (inactive)
19,CCCC(=O)OCC(COC(=O)CCC)OC(=O)CCC,110% (inactive)

# Tested on: SF-268 CNS
# Assay: as above
# Details: 10 µM unless noted
row,Structure (SMILES),growth
1,S=c1nn[nH]n1C1CCCCC1,105% (inactive)
2,CCCC(=O)Oc1ccc(CC)cc1,96.9% (inactive)
3,CC(CN(C)C)CN1c2ccccc2Sc2ccccc21 (stereo unspecified),90.8% (inactive) and 91.7% (inactive) and 78.1% (inactive)
4,O=S(=O)(O)c1ccc2cc(O)ccc2c1,106% (inactive)
5,C(#CCN1CCOCC1)CCCN1CCOCC1,105% (inactive) and 104% (inactive)
6,COc1cc(Cl)ccc1C,83.9% (inactive)
7,Clc1ccc(/C=C/c2ccc3ccccc3n2)cc1,43.4% (inactive) and 97.7% (inactive) and 96.9% (inactive)
8,CCC(C)(O)CCC(C)(O)CC (stereo unspecified),99.2% (inactive)
9,CC1(C)CC(=O)NC1=O,100% (inactive)
10,Cc1ccc(NC(=S)N/C=C(\c2ccccc2)S(=O)Cc2ccccc2)c(C)c1 (stereo unspecified),101% (inactive)
11,COC(=O)c1ccccc1Cl,98.9% (inactive)
12,N#Cc1c(N)nc2c(c(-c3ccc(Cl)cc3)nn2-c2ccccc2)c1C#N,93.7% [100 µM] (inactive)
13,Cn1c(-c2ccccc2)cc(=O)cc1-c1ccccc1,89.9% (inactive)
14,CC(C)(C)C1CCC(=NO)CC1 (stereo unspecified),109% (inactive)
15,CC1=CC(=O)c2cccc(NC3=NCCO3)c21,100% (inactive)
16,CCOC(C)=N,106% (inactive)
17,O=C(N=C1C(=O)C2(CCCCC2)C2(N=C(c3ccccc3)OC2=O)C12CCCCC2)c1ccccc1 (stereo unspecified),77.8% (inactive)
18,Cc1ccc2cccc([N+](=O)[O-])c2n1,103% (inactive)
19,CCOc1ccc(/C=C\C(=O)O)cc1,115% (inactive)

row,Structure (SMILES),growth
1,O=C(Nc1ccccc1)OCC(CN1CCCCC1)OC(=O)Nc1ccccc1 (stereo unspecified),79.2% (inactive) and 94.7% (inactive)
2,CSc1nc(N)c(N)c(N)n1,107% (inactive)
3,O=C(O)c1cc(=O)[nH]c(=O)[nH]1,112% (inactive) and 100% (inactive)
4,C/C=C/C(=O)OCCCCCCCCCCCC,106% (inactive)
5,CCOC(=O)C1=CC(=O)CC(C)(C)O1,108% (inactive) and 103% (inactive)
6,CCN(CC)CCO/N=C1\CC(c2ccc(OC)c(OC)c2)Oc2ccccc21 (stereo unspecified),99.3% (inactive)
7,NC1=NC(c2ccccc2)N=C(Nc2ccccc2)N1 (stereo unspecified),49.2% (inactive) and 54% (inactive)
8,Cc1cnc(N)s1,93.8% (inactive)
9,CC1=CC(=O)C=CC1=Nc1ccc(N(C)C)cc1,93.9% (inactive) and 66.9% (inactive)
10,C#CCOC(=O)C(N)CS (stereo unspecified),96.4% (inactive)
11,O=C(O)c1ccc2c3ccc(C(=O)O)c4c(C(=O)O)ccc(c5ccc(C(=O)O)c1c25)c43,105% (inactive)
12,COc1ccc2nccc(Cl)c2c1,92.8% (inactive)
13,COC(=O)c1nc(N)nc(C(=O)OC)c1C(=O)c1cccc2ccccc12,116% (inactive)
14,C/C(CC(C)C)=N/NC(N)=S,88.8% (inactive)
15,Cc1c(Cl)c(C)c(Cc2c(C)c(Cl)c(C)c(Cl)c2O)c(O)c1Cl,19.6% (inactive)
16,CCCC(=O)Oc1ccc2ccccc2c1,105% (inactive)
17,CCOC(=N)c1ccc(C(=N)OCC)cc1,98.4% (inactive)
18,COc1ccc(/C=C/C(=O)O)cc1OC,108% (inactive) and 99.3% (inactive)
19,CCCC(=O)OCC(COC(=O)CCC)OC(=O)CCC,104% (inactive)
